In all, about 390,000 compounds went through this assay and about 4,000 (1%) were called active. Entries that show only a call come without a potency. Roughly 4% stayed inconclusive and do not appear here. Calls come from the whole dose curve; as a rule, active = well fitted inhibition curve with a large enough effect; inconclusive = small, poorly fitted or top-dose-only effect; inactive = no such curve, though single readings can be large or run the other way. The sample as a whole holds a higher share of actives than the screen did.
Potency is the fitted concentration of half-maximal effect.

For this assay, the target named is Thioredoxin reductase 1, cytoplasmic (Rattus norvegicus) (UniProt O89049). In words: qHTS Assay for Inhibitors of Mammalian Selenoprotein Thioredoxin Reductase 1 (TrxR1): qHTS. Note: nearly all actives have a fitted effect of over 65% in size. The note with it: recombinant rTrxR1, NADPH fluorescence consumption, selenite substrate; series mostly up to 114 µM. The method, boiled down: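 Rat TrxR1 (90 nM in the dispensed reagent) was pre-reduced with 400 uM NADPH for 5 min at room temperature, then incubated with compound for 15 min. After 400 uM selenite was added, NADPH fluorescence (Ex 340/Em 450 nm) was followed for 8 min.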
Chain of Thioredoxin reductase 1, cytoplasmic (Rattus norvegicus) (O89049 whole entry, looked up): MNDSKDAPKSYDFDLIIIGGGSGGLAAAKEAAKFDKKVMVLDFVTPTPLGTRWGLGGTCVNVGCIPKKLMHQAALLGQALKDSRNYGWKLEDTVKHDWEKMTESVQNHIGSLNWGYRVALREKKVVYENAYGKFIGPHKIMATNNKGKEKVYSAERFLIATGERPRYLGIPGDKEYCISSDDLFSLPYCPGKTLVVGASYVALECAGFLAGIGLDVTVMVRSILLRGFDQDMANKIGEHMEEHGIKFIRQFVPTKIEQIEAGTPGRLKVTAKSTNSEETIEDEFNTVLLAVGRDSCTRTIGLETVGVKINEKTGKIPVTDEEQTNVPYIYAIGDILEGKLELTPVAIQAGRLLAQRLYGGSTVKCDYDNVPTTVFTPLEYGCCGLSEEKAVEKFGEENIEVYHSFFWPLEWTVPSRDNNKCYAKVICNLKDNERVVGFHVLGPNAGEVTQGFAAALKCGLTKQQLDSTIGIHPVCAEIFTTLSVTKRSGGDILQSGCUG
`Cc1cccc(N2CCN(C3=C(c4ccccc4)C(=O)c4ccccc43)CC2)c1C`: the Potency entry was “inactive”.

Take `CC(C)Oc1ccc(/C=C(\NC(=O)/C=C/c2ccco2)C(=O)NCCc2nc3ccccc3[nH]2)cc1`: the Potency is 17.8 µM (active).

Turning to `COc1ccc(CN2C(=O)CC(Cc3ccc(C)cc3)C2=O)cc1OC` (stereo not drawn), the Potency entry is “inactive”.

On to `Cc1noc(C)c1NC(=O)Nc1ccc2c(c1)C(=O)N([C@H](C)CO)C[C@H](C)[C@@H](CN(C)C(=O)Nc1ccc(C(F)(F)F)cc1)O2`, for which the Potency result was “inactive”.

For `COc1ccc(NC(=O)COCc2cc(-c3ccco3)on2)cc1`, the Potency entry is “inactive”.

Turning to `C[n+]1ccccc1C1CCCC/C1=N\Nc1ccc([N+](=O)[O-])cc1[N+](=O)[O-]` (stereo not drawn), the Potency result was “inactive”.

In the case of `c1ccc(CSc2nnc(-c3ccco3)c(-c3ccco3)n2)cc1`, the Potency was 2.51 µM (active).

As for `CCOC(=O)c1nnn(CC(=O)NC(=O)Nc2ccccc2F)c1C(=O)OCC`, the Potency result is “inactive”.

In the case of `COc1cc(-c2cc3n(C)c(C)c(CCC(=O)Nc4ccc(F)cc4)c(=O)n3n2)cc(OC)c1OC`, the Potency result was “inactive”.

On to `Cc1ccc(-n2ncc3c(N4CCC(C(N)=O)CC4)ncnc32)cc1`, for which the Potency result was “inactive”.

For `CN(C)C1=C2C=CC=CC2/C(=C2/C=Cc3ccccc32)C=C1` (stereo not drawn), the Potency entry is “inactive”.

Consider `COc1ccc(-c2cc(C(F)(F)F)nc(S(C)(=O)=O)n2)cc1OC`, for which the Potency was 17.8 µM (active).

Turning to `Cc1cccc(NC(=O)C2CCCN2S(=O)(=O)c2cccc3nsnc23)c1C` (stereo not drawn), the Potency result is “inactive”.

As for `CC(C)Cn1c(=O)c2ccccc2n2c(-c3cccc(Cl)c3)nnc12`, the Potency result is “inactive”.

As for `CCOc1ccc(CNC(=O)c2cc(-c3ccc(Cl)s3)nc3ccccc23)cc1`, the Potency result was “inactive”.

As for `COc1cc2nc(N3CCCN(C)CC3)nc(NC(C)C)c2cc1OC`, the Potency result was “inactive”.

With `COc1ccc(CCN2C(=O)C3CC=C(C)CC3C2=O)cc1OC` (stereo not drawn), the Potency result was “inactive”.

For `COc1ccc(C(=O)C2CCCN(C(=O)c3cnsn3)C2)c(C)c1` (stereo not drawn), the Potency result is “inactive”.

Consider `O=C(O)c1ccccc1NC(=S)NC(NC(=O)c1ccccc1[N+](=O)[O-])C(Cl)(Cl)Cl` (stereo not drawn), for which the Potency result was “inactive”.

Regarding `CCOC(=O)C(=Cc1ccccc1OC)C(=O)OCC`, the Potency is 44.7 µM (active).

Consider `O=C(COc1ccccc1Cl)Nc1ccc2nc(SCC(=O)N3CCCC3)sc2c1`, for which the Potency entry is “inactive”.

Take `CC1CCN(C(=O)c2ccc(S(=O)(=O)Cc3cc(F)ccc3F)c([N+](=O)[O-])c2)CC1`: the Potency was 10 µM (active).

As for `Cc1ccc(C2c3[nH]c4ccccc4c3CCN2C(=O)c2cccc(C)c2)cc1` (stereo not drawn), the Potency result is “inactive”.

`Cc1cccc(CSc2nc3ccncc3n2CC(=O)N(C)C2CCCCC2)c1`: the Potency entry is “inactive”.

For the compound `O=c1[nH]c2cc(Br)ccc2n2cccc12`, the Potency result was “inactive”.

Regarding `COc1ccc(CN2CCNC(=O)C2CC(=O)N(C)Cc2ccccn2)cc1OC` (stereo not drawn), the Potency entry is “inactive”.

As for `O=C(Nc1ccc([N+](=O)[O-])cc1)c1cnn2c1NC(=C1CC1)C=C2C(F)F`, the Potency result was “inactive”.

As to `CC(C)N(C(=O)CN1CCN(S(=O)(=O)c2ccc(Br)s2)CC1)C(C)C`, the Potency result is “inactive”.

Values taken from PubChem BioAssay AID588453 (National Center for Advancing Translational Sciences (NCATS), 2011).
